# Most compounds without a hit are left out; they make up all but 9.4% or so of the library.
# Pf growth 96h: Primary qHTS for delayed death inhibitors of the malarial parasite plastid, 96 hour incubation | 320,000 tested, 6.9% active | AID 504834, 2011 | Potency, µM (highest dose often 28.7 µM), for the others: at the highest dose activity change, negative = inhibition, hits mostly inhibitors | P. falciparum luciferase reporter growth, 96 h; also: % is scaled to controls: 0 for no effect and ±100 for the full control effect
#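 Luminescence readout: decreased luciferase signal marks inhibited growth of reporter-expressing P. falciparum in infected red cells (2% hematocrit, 0.05% parasitemia final), exposed to compound two generations (96 h, 37 C, 5% CO2).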
# SARS PLpro yeast: qHTS of Yeast-based Assay for SARS-CoV PLP; Potency, µM (titrated, usually from 32.9 µM), for inactives: at the top dose activity, positive = growth rescue, hits mostly activators; S. cerevisiae expressing SARS-CoV PLpro, growth rescue; AID 485353, 2010; 330,000 tested, 0.19% active; calls by dose curve; also: 0% is about no effect; nearly all actives have a fitted effect of over 55% in size
# Pf growth 48h: Primary qHTS for delayed death inhibitors of the malarial parasite plastid, 48 hour incubation; 310,000 tested, 5.9% active; Potency, µM (top dose mostly 28.7 µM), for the others: at the top dose activity change, negative = inhibition, hits mostly inhibitors; P. falciparum luciferase growth in erythrocytes, 48 h; also: % is scaled to controls: 0 for no effect and ±100 for the full control effect
#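 Firefly luciferase activity from engineered P. falciparum reports growth; inhibitors lower the luminescent signal. Cultures contained 2% hematocrit erythrocytes at 0.1% final parasitemia.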
# AMA1-RON2 inh: qHTS for Inhibitors of AMA1-RON; Towards Development of Antimalarial Drug Lead: Primary Screen. Plasmodium falciparum AMA1 (3D7) - RON2 peptide interaction. AlphaScreen AMA1-biotinylated RON2 peptide binding. Potency, µM (doses to about 58.2 µM), inactives show top-dose activity change, negative = inhibition, most hits filed as inhibitors. 360,000 tested, 0.2% active;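 also: 0% = vehicle wells and -100% = peptide control; nearly all actives have a fitted effect of over 45% in size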
#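 AMA1 (3D7) with his tag at 25 nM final met compounds first, then biotinylated RON2 peptide at 25 nM; detection used donor plus acceptor beads, 10 µg/mL apiece, read by AlphaScreen after 30 min at room temperature.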
# The depositor's hits bear a star; u = inconclusive; x = no result shown. Unless noted, calls follow the shape of the dose curve; as a rule, active = well fitted curve in the direction sought with a large enough effect; inconclusive = small, poorly fitted or top-dose-only effect, or another doubt; inactive = no such curve, though single readings can be large; an effect the other way counts as inactive or inconclusive. Potency is read from the fitted curve at half-maximal effect.
SMILES,Pf growth 96h,SARS PLpro yeast,Pf growth 48h,AMA1-RON2 inh
COc1ccc(OC)c(C(c2nnnn2C2CCCC2)N2CCN(c3ccc(F)cc3)CC2)c1 (centres undefined),23.5%,-9.7%,11.7µM*,-28.7%
COc1cccc(OC)c1C1=NCC(=O)Nc2c1oc1ccc(Br)cc21,1.85µM*,19.2%,u,2.8%
O=C(CC12CC3CC(C1)CC(CC(=O)NC1=NCCS1)(C3)C2)NC1=NCCS1,x,1.3%,9.28µM*,-6.3%
O=C(c1ccccc1)c1nn(-c2ccccc2)c2nnc(Cc3ccccc3)c(=O)n12,10.4µM*,8.7%,10.4µM*,-4.4%
O=C(O)CCC(=O)NNC(=O)COc1ccc2ccccc2c1Br,11.2%,-0.3%,5.5%,59.7%
COc1ccc(OC)c(-c2nc(CN3CCN(C(=O)c4ccco4)CC3)c(C)o2)c1,u,-4.9%,u,-5.0%
COc1ccc(N2C(=O)/C(=C/c3ccc([N+](=O)[O-])cc3)N=C2C)c(OC)c1,u,0.2%,24.7%,-16.0%
COc1ccccc1N(C(=O)CCl)c1cn(C(C)=O)c2ccccc12,u,-1.3%,u,4.2%
CC(C)(C)c1ccc(C(=O)NN2CCOCC2)cc1,u,-0.2%,5.1%,3.5%
COc1cccc(C(=O)C2CCCN(Cc3cccc(OCCO)c3)C2)c1 (centres undefined),4.65µM*,-1.3%,u,-10.6%
COc1ccc(CCNC(=O)Cn2nnc(-c3ccc(OC)c(OC)c3)n2)cc1OC,15.7%,0.3%,-9.7%,-0.8%
COc1ccc(CCC(C)N2CCC(Oc3ccc(C(=O)N4CCCC4)cc3)CC2)cc1 (centres undefined),u,7.9%,11.7µM*,-1.0%
COc1cccc(C2c3[nH]c4ccccc4c3C[C@H]3C(=O)N(C)CC(=O)N23)c1 (some centres undefined),7.38µM*,1.8%,7.38µM*,-4.3%
Cc1ccc(C)c(NC(=O)CN(C)C(=O)c2oc3c(Cl)cccc3c2C)c1,2.94µM*,-0.6%,4.15µM*,-0.7%
CCOc1ccc(C(C)=O)cc1CSc1nnc(-c2ccoc2C)n1N,u,-11.6%,x,-1.0%
N#CCCn1nc(-c2ccccc2)cc1Nc1ccccc1NC(=O)c1cccs1,47.1%,8.3%,5.22µM*,37.2%
O=C(CN1C(=O)NC2(CCCC2)C1=O)Nc1ccc(F)c([N+](=O)[O-])c1,u,2.1%,-15.0%,3.0%
COCCNc1cc(N)c([N+](=O)[O-])cc1[N+](=O)[O-],35.8%,-1.2%,8.0%,-13.2%
O=C(N/C(=C\c1cccs1)C(=O)N1CCCCCC1)c1ccccc1,9.28µM*,6.1%,u,-3.8%
CCOC(=O)c1c(/N=C/c2cc([N+](=O)[O-])ccc2O)sc(C)c1C,9.28µM*,-74.6%,u,-8.4%
Cc1ccc(NC(=O)CSc2nc3ccccc3c(=O)n2CCCC(=O)NCCCN2CCOCC2)cc1C,13.1µM*,-0.6%,u,-13.5%
O=C(Nc1cccc(S(=O)(=O)N2CCCCC2)c1)C1=NN(c2ccccc2)C(=O)CC1,6.57µM*,2.2%,5.22µM*,-10.7%
O=C(OCCOc1ccc(Cl)cc1)c1cc(S(=O)(=O)N2CCCCC2)ccc1N1CCOCC1,x,x,x,-3.6%
COc1cc(C(=O)O)ccc1OC(C)=O,u,-4.7%,38.6%,-0.8%
CN1CCN(c2ccc(NC(=O)c3cccc(OCc4ccccc4)c3)cc2)CC1,x,-5.0%,10.4µM*,u
COC(=O)c1ccc2nc(-c3cccc(Cl)c3)c(Cc3ccccc3OC)n2c1,x,x,x,2.9%
CC(C)n1nnnc1SCC(=O)N1CCN(Cc2ccc3c(c2)OCCO3)CC1,10.4µM*,-16.5%,11.7µM*,-2.8%
CSCCC(C(=O)NC1CCCC1)n1c(C2CC2)nc2ccccc21 (centres undefined),x,x,x,1.4%
O=S(=O)(Nc1ccccc1Cl)c1ccc2[nH]c(=S)oc2c1,9.8%,16.9%,-0.4%,55.1%

# Screens deposited in PubChem by National Center for Advancing Translational Sciences (NCATS).
